The source of these data is ChEMBL document CHEMBL3988442, “University of Dundee, Small-Polar-MMV Screening Library” (2021).

Holding throughout (set-up): scale not given: direction of the effect not stated beside the values
The target in assay [1] is Protein translocase subunit SecA (Escherichia coli (strain K12)) (UniProt P10408). Description: Assay to Identify E. coli SecA ATPase Inhibitors. Format: functional. Particulars: 30 µM.
Assay [2] concerns the target T1, Ubiquitin-activating enzyme e1, putative (Leishmania donovani (strain BPK282A1)) (UniProt E9BSI1).
T1 sequence (whole entry): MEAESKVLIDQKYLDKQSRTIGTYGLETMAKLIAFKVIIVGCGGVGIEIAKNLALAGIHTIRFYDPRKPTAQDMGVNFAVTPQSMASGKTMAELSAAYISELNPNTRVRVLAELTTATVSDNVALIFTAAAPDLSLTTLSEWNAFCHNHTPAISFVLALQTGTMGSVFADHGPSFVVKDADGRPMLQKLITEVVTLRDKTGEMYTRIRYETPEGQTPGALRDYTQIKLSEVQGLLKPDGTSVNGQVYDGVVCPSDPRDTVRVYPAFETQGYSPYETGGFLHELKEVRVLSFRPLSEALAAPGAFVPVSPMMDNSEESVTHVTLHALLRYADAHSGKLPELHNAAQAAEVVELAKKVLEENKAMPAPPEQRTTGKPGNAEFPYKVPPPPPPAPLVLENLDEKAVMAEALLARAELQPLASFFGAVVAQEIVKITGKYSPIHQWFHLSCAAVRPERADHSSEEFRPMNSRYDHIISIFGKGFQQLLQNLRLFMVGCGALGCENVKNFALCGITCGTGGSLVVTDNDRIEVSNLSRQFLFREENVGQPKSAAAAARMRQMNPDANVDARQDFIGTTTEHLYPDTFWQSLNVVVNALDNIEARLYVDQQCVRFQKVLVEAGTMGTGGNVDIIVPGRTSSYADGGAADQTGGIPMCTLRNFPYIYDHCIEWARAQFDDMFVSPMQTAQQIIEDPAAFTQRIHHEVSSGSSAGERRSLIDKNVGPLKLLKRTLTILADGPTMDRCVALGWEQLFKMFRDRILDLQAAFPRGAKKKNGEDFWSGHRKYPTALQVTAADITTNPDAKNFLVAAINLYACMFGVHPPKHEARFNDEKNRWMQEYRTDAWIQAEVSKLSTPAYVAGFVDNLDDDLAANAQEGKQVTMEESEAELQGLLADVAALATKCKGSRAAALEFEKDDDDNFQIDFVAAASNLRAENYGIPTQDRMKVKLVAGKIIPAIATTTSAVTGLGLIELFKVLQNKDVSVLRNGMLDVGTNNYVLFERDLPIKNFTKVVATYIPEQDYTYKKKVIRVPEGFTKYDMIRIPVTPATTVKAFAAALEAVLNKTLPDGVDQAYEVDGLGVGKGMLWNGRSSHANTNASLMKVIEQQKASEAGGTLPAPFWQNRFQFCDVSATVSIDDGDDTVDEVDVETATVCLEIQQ
The experiment in a line: Leishmania donovani Ubiquitin Activating Enzyme (LdE1). Format: functional. Particulars: 30 µM.

Assay [3] addresses AMP-activated protein kinase, AMPK (Homo sapiens) (UniProt P54646+O43741+P54619+Q9UGJ0+Q9Y478+Q13131+Q9UGI9). Description: AMP-dependent Kinase enzyme assay. An in vitro enzyme assay that detects ADP turnover that is directly proportional to AMPK activity. This uses naive AMPK that is activated during the assay with MK-8722. Format: functional. Particulars: 30 µM.
The target of assay [4] is Sialic acid-binding Ig-like lectin 9 (Homo sapiens) (UniProt Q9Y336). Description: Hs-Siglec9 ALPHAscreen SOP 20170721. Particulars: 10 µM. A general note: In Alpha technology, singlet oxygen from a donor bead excites a nearby acceptor bead.
A further assay concerns Trypanosoma cruzi. Description: Trypanosoma cruzi phosphomannomutase and mannose-1-phosphate guanylyltransferase assay. It counts as functional. Particulars: 10 µM.
In assay [5] the target is T2, Arginase-2, mitochondrial (Homo sapiens) (UniProt P78540).
T2 sequence (whole entry): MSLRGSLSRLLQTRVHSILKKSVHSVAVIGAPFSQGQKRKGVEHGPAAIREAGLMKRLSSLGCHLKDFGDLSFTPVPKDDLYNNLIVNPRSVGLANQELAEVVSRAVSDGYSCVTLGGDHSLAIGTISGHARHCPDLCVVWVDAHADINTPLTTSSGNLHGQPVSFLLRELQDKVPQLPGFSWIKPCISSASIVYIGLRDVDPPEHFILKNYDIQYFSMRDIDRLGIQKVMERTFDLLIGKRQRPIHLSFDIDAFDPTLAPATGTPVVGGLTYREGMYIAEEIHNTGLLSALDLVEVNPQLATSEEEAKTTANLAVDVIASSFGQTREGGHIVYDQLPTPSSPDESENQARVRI
Description: in vitro enzyme assay to detect the production of urea directly proportional to the activity of Arginase II. Note: in the data most compounds retested in dose-response had high values. It counts as functional. Particulars: 33.3 µM.

Assay [6] concerns the target T3, Proteasome subunit beta (Trypanosoma cruzi) (UniProt O96673).
T3 sequence (whole entry): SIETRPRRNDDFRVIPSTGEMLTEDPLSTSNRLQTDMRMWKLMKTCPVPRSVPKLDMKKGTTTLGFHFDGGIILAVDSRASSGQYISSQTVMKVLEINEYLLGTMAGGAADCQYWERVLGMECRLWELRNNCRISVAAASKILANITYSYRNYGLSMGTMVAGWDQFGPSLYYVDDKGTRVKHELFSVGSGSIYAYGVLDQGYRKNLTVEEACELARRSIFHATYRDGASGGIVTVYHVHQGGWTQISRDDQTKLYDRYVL
Description: Trypanosoma cruzi proteasome chymotrypsin-like activity (TcProtChymo) assay. Note: in the data most compounds retested in dose-response had high values. Format: functional. Particulars: 9.37 µM.

The species entered for a further assay is Homo sapiens. Description: To identify inhibition of the IFN signalling (Jak-Stat) pathway via expression of an eGFP reporter gene under the control of an IFN-stimulated response element (ISRE) containing MxA promoter. Format: functional. Particulars: 30 µM. (In a reporter assay the amount or activity of a reporter protein is the signal.)
The target of assay [7] is T4, Tyrosyl-tRNA synthetase, putative (Trypanosoma cruzi (strain CL Brener)) (UniProt Q4DSP6).
T4 sequence (whole entry): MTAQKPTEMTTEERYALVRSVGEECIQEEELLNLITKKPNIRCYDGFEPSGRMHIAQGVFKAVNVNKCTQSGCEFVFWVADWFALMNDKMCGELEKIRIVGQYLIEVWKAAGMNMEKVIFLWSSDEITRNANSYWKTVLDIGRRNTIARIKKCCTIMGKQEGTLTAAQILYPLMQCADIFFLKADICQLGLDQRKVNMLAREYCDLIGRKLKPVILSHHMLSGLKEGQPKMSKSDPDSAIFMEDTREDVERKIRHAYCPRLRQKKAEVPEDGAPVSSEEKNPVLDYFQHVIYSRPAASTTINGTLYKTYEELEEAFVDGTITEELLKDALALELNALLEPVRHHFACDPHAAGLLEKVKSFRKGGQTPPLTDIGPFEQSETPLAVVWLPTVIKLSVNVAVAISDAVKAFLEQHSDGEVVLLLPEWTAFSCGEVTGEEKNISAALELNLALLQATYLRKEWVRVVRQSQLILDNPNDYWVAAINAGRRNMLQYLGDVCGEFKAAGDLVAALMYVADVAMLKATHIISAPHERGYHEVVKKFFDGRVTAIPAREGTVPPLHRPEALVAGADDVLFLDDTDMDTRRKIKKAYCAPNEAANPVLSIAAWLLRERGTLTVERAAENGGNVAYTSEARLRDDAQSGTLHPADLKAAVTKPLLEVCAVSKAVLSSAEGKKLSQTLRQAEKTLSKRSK
The experiment in a line: Trypanosoma cruzi tyrosyl tRNA synthetase (TcYRS) _High Tyrosine SOP. Note: in the data most compounds retested in dose-response had high values. It counts as functional. Particulars: 30 µM.

The target of assay [8] is T4, Tyrosyl-tRNA synthetase, putative (Trypanosoma cruzi (strain CL Brener)). The experiment in a line: Trypanosoma cruzi tyrosyl tRNA synthetase (TcYRS) SOP. Format: functional. Particulars: 30 µM.
Assay [9] concerns the target Chromo domain-containing protein 1 (Saccharomyces cerevisiae (strain ATCC 204508 / S288c) (Baker's yeast)) (UniProt P32657). Description: ScCHD-1 Enzyme Inhibition Assay. Note: in the data most compounds retested in dose-response had high values. Particulars: 30 µM. It counts as functional.

For some of these results: Measured potencies and affinities stand elsewhere.

Sialic acid-binding Ig-like lectin 9 (Homo sapiens), sequence (Q9Y336 whole entry): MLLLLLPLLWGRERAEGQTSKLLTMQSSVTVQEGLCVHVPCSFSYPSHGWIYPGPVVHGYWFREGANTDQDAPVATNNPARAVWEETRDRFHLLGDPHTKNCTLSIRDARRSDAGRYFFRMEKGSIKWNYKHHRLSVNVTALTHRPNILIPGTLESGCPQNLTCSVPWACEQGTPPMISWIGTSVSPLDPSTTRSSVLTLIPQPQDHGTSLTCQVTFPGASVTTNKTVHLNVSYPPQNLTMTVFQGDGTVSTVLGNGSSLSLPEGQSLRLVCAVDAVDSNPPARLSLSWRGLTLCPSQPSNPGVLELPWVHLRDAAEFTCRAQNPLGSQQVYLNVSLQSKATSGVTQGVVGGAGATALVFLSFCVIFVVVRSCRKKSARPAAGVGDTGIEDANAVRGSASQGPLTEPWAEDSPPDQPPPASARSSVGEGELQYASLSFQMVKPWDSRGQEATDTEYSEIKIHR
Chromo domain-containing protein 1 (Saccharomyces cerevisiae (strain ATCC 204508 / S288c) (Baker's yeast)), sequence (P32657 whole entry, the tested form may be a part): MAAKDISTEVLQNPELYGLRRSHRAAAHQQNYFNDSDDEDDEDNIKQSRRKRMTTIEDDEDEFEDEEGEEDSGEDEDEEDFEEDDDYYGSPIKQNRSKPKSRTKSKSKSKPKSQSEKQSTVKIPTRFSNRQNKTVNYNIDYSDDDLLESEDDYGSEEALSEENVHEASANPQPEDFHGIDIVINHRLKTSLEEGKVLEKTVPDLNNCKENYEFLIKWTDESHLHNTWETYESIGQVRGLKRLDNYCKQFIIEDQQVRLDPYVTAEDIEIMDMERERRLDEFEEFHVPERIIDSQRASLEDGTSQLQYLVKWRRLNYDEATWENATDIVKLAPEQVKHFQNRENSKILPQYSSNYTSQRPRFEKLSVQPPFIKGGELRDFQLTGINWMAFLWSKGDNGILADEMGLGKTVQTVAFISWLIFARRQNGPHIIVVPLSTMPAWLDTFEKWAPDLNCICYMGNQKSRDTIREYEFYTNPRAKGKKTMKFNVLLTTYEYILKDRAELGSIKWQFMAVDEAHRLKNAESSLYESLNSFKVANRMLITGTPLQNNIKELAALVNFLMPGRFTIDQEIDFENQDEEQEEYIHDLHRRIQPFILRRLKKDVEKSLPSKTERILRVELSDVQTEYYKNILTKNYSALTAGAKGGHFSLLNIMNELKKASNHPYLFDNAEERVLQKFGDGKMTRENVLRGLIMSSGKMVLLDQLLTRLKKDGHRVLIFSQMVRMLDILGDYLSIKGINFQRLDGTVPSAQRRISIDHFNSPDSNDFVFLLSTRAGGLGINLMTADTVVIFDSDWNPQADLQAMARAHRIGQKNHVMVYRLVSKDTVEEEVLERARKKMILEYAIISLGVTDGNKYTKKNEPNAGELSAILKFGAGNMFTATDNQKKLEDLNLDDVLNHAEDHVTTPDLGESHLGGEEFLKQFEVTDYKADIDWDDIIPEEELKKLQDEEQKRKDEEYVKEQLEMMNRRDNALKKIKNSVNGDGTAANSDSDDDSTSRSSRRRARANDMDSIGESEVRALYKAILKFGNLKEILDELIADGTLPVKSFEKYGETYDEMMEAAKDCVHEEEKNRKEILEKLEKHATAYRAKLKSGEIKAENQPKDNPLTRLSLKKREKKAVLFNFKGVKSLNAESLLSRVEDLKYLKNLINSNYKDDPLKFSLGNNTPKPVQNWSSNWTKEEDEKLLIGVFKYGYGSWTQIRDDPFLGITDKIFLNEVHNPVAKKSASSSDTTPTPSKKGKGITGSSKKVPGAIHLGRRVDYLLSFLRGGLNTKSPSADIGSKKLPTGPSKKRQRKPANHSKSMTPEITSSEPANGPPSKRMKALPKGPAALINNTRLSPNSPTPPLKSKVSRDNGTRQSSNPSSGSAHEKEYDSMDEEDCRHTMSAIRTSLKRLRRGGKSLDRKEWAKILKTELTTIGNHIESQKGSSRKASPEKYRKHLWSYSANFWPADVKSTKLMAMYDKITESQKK
Protein translocase subunit SecA (Escherichia coli (strain K12)), sequence (P10408 whole entry): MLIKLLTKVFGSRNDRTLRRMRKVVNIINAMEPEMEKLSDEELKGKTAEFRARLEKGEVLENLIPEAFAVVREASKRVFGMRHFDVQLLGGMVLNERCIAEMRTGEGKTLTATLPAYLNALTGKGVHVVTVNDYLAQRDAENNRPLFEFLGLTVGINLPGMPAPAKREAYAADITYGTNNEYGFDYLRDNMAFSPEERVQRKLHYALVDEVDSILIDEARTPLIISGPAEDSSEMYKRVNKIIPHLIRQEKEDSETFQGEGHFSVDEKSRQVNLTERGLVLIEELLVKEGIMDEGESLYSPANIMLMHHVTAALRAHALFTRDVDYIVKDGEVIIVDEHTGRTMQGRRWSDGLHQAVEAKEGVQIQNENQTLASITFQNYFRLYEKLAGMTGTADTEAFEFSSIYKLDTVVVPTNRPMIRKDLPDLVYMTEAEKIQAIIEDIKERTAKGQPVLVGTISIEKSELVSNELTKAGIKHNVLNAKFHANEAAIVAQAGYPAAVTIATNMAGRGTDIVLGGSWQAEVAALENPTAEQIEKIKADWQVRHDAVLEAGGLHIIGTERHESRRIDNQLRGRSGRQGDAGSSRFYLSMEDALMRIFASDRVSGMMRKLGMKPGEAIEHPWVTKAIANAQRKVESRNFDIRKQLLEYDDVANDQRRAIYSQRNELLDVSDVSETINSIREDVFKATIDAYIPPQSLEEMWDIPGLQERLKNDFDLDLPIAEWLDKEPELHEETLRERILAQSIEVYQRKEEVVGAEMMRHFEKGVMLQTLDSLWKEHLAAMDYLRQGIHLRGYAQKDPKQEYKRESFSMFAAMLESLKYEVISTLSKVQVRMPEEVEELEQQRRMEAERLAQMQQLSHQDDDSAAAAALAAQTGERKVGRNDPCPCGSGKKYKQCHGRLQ

On to `Nc1nccc(NCc2cc3n(n2)CCCN(C2CCCCC2)C3)n1`, for which the Percent Effect in assay [1] is -1.87%; in assay [2], 13.7%; in assay [3], -1.77%; in [4], 1.73%; in the assay on Trypanosoma cruzi, -0.198%; in [5] it was -1.2%. Besides, the Percent Effect was 24.4% in assay [6]; 2.07% in the assay filed under Homo sapiens; 9.38% in [7]; 23.5% in assay [8]; -4.35% in assay [9].

Consider `N#Cc1cc(NC(=O)c2ccccc2)ccc1N1CCC(O)CC1`, for which the Percent Effect in [1] was -0.198%; in assay [2], 10.8%; in assay [3], -7.93%; in assay [4], 6.67%; with Trypanosoma cruzi it was 2.51%; in assay [5], 9.05%. The Percent Effect is 10% in [6]; -5.21% in the assay listed under Homo sapiens; 1.59% in assay [7]; 9.76% in assay [8]; -2.82% in [9].

As for `O=S(=O)(C1CC1)N1CC[C@]2(C[C@@H](Oc3ccccn3)CO2)C1`, the Percent Effect was -2.9% in assay [1]; 10.4% in [2]; 2.58% in assay [3]; 5.55% in assay [4]; -2.46% in the assay with Trypanosoma cruzi; 3.23% in [5]. Moreover, the Percent Effect in assay [6] is 7.66%; in the assay listed under Homo sapiens, 11.7%; in assay [7], 0%; in [8], 8.97%; in assay [9], -7.95%.

For `Cc1cc(CN(C)C(=O)NC(C)c2nncn2C)no1` (stereo unspecified), the Percent Effect is -1.93% in [1]; 15.3% in assay [2]; -8.88% in [3]; 15.4% in assay [4]; 2.43% in the assay with Trypanosoma cruzi; 35.8% in [5]. For the same compound, the Percent Effect in assay [6] is 22.6%; in the assay filed under Homo sapiens, -0.22%; in assay [7], 3.16%; in assay [8] it was 10.3%; in [9], 72%.

Regarding `CCn1cc(NC(=O)NCC(c2cccs2)N(C)C)cn1` (stereo unspecified), the Percent Effect in [1] is 0.424%; in assay [2] it was 18.4%; in [3], -2.49%; in assay [4], 5.82%; with Trypanosoma cruzi, -3.76%; in assay [5] it was -3.83%. In addition, the Percent Effect in assay [6] was 7.69%; in the assay filed under Homo sapiens it was 2.58%; in assay [7], 5.39%; in assay [8], 19.5%; in assay [9] it was -7.09%.

As for `CCN(Cc1cccc(Cl)c1)Cn1nc(C)c2c(C)onc2c1=O`, the Percent Effect in [1] is -8.55%; in assay [2], 8.11%; in assay [3] it was -4.63%; in [4], 2.84%; in the assay on Trypanosoma cruzi it was -3.68%; in assay [5], -0.802%. In addition, the Percent Effect in assay [6] was -0.18%; in the assay listed under Homo sapiens, 14.3%; in assay [7], 1.48%; in [8], 1.24%; in assay [9], -6.67%.

With `CCOCC(O)CN1CCN(C(=O)c2ccnc(N(C)C)c2)CC1` (stereo unspecified), the Percent Effect in [1] is -2.11%; in assay [2], 2.7%; in assay [3], -5.93%; in [4], 13.5%; in the assay with Trypanosoma cruzi, 5.99%; in [5], 1.43%. The Percent Effect in assay [6] is 0%; in the assay filed under Homo sapiens, -4.49%; in assay [7], 1.59%; in assay [8], 7.32%; in assay [9], -3.55%.

For `COc1cc(N2C[C@@H]3COC[C@]3(COCc3cccc(C)n3)C2)ncn1`, the Percent Effect in [1] is -0.6%; in assay [2], 2.7%; in assay [3], 3.71%; in assay [4], 5.38%; with Trypanosoma cruzi, 4.79%; in assay [5], 0.955%. For the same compound, the Percent Effect in [6] is 17.7%; in the assay listed under Homo sapiens it was 27.6%; in assay [7], 1.08%; in assay [8], 2.56%; in assay [9], 2.03%.

With `O=C(CCc1cccs1)N1CCC(Nc2cccnn2)CC1`, the Percent Effect in assay [1] was -7.51%; in assay [2] it was -23.7%; in assay [3], -9.73%; in [4] it was 4.64%; in the assay on Trypanosoma cruzi it was 8.87%; in assay [5], 1.8%. For the same compound, the Percent Effect is 9.73% in assay [6]; 5.28% in the assay filed under Homo sapiens; 9.36% in assay [7]; 23.5% in assay [8]; -11.1% in assay [9].

As to `COc1c(CNCc2cnn(C)c2)c(C(C)C)nn1C`, the Percent Effect in [1] was -4.88%; in [2] it was 23.7%; in assay [3], -11.3%; in assay [4], -0.847%; in the assay on Trypanosoma cruzi, 3.01%; in assay [5], 3.45%. Further, the Percent Effect in assay [6] was 7.18%; in the assay filed under Homo sapiens it was -15.7%; in assay [7] it was 6.37%; in assay [8], 21.9%; in assay [9], -13.8%.

Regarding `CCc1ccc(-n2c(=O)[nH]c3nc(N4CCSCC4)ncc3c2=O)cc1`, the Percent Effect in assay [1] is -2.14%; in assay [2], 21.1%; in assay [3], 0.234%; in [4] it was -5.88%; in the assay with Trypanosoma cruzi it was 1.85%; in [5], 5.92%. Besides, the Percent Effect in assay [6] is 15.8%; in the assay filed under Homo sapiens it was -2.32%; in [7] it was 0%; in assay [8], 5.2%; in [9], 45.8%.
